Giardia kill – Small Molecules that selectively kill Giardia lamblia: qHTS; AID 540267, 2011; activity change, % at 7.66 µM, hits read low; 340,000 tested, 0.15% active; Giardia lamblia trophozoite viability; in the data active = activity change below about -80%; inconclusive = between about -30% and that limit;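 also: parasites exposed to compound for two days anaerobically before the ATP read; % is scaled to controls: 0 for no effect and ±100 for the full control effect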
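Media and compound were dispensed first, then trophozoites at 100 cells/well; plates sat 48 hrs at 37 deg C without oxygen before ATP luminescence reagent was added and read after 15-30 min at room temperature.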
TCR act – Activators of T cell receptors: qHTS campaign. Potency, µM (series often up to 9.22 µM), for the others: at the highest dose activation of IL-2 secretion, usual class: activators. AID 504894, 2011. primary human leukocytes, anti-CD3, IL-2 HTRF, 48 h. 330,000 tested, under 10 active; also: % of control where 0% means no effect
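IL-2 produced over 48 hr by a-CD3 bead-stimulated primary human leukocytes exposed to compounds was detected with a homogeneous time-resolved FRET immunoassay, 665nm acceptor signal after 320nm excitation.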
BCR signal inh – qHTS Assay to Find Inhibitors of Chronic Active B-Cell Receptor Signaling; ABC-DLBCL IkBa-CBG/CBR reporter, luminescence ratio, 4 h; Potency, µM (doses to about 46.1 µM), inactives show at the highest dose activity change, negative = inhibition, most hits filed as inhibitors; 340,000 tested, 0.05% active; active = well fitted inhibition curve with a large enough effect in the signal ratio, with a control signal flat, not every such curve was filed as active; inconclusive = small, poorly fitted or top-dose-only effect, or effect the other way, or a change in a side signal; the % refers to the signal ratio;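 also: potency is read from the fitted curve at half-maximal effect; plate controls were basal doxycycline-induced cells for no effect and cells given 10 µM MG132 for full effect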
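Concentration-response series (up to 46 uM) were applied to TMD8 dual-reporter cells for 4 h at 37C with doxycycline. Green/red ratio, after filter-overlap correction, defined %Activity; red signal alone was normalised to basal cells and zero luminescence.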
Integrin act MD – qHTS for Activators of Integrin-Mediated Alleviation for Muscular Dystrophy; AID 624291, 2012; 350,000 tested, 0.064% active; Potency, µM (highest dose often 38.3 µM), for the others: at the top dose activation, usual class: activators; alpha7betagal myoblasts, beta-gal FDG fluorescence, 48 h;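 also: potency is read from the fitted curve at half-maximal effect; 100% = response of the positive control SU9516; nearly all actives have a fitted effect of over 60% in size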
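alpha7betagal+/- myoblasts (passage 13, 250/well) treated 48 h at 37C with compounds at 1:260 dilution of DMSO stock. Lysed, then beta-galactosidase activity read as FDG fluorescence (ex 480/em 540) after 30 min, with pre-read for autofluorescence.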
Starred values were filed as active, the others as inactive; ? = inconclusive; . = no result shown; [ ] = dose if it differs, or a comment. Shown are actives, neighbours in structure and some others; about 0.25% of the full set was active somewhere. Unless noted, calls follow the shape of the dose curve; as a rule, active = well fitted curve in the direction sought with a large enough effect; inconclusive = small, poorly fitted or top-dose-only effect, or another doubt; inactive = no such curve, though single readings can be large; an effect the other way counts as inactive or inconclusive.

SMILES | Giardia kill | TCR act | BCR signal inh | Integrin act MD
CC(=O)N1CCc2c(sc(NC(=O)c3ccc([N+](=O)[O-])o3)c2C#N)C1 | -88* | 3% | ? | -23%
O=C1CCC(C(=O)N(CCO)Cc2ccccc2)CN1CC1CCCCC1 (stereo not drawn) | -25 | 0% | -1% | -6%
CCOc1ccc(N2CC(NC(=O)C3CC3)CC2=O)cc1 (stereo not drawn) | . | . | 13% | .
O=C(N/N=C/c1ccc([N+](=O)[O-])o1)c1sc2ccccc2c1Cl | -95* | 3% | 7% | -47%
Nc1nccc(-c2ccc(-n3cnc4ccccc43)cc2)n1 | -4 | 1% | ? | 11µM*
N#Cc1ccc(S(=O)(=O)N2CCN(c3nc(-c4cccs4)nc4ccccc34)CC2)cc1 | -6 | . | . | .
COc1ccccc1CN=c1c([N+](=O)[O-])nn(-c2ccc3c(c2)OCCO3)n1O | -90* | -3%[46.1 µM] | -2% | -12%
O=c1cc(-c2ccccc2)[nH]c2ccccc12 | -22 | -5% | 11µM* | -15%
Cc1ccccc1-c1nc2c(=O)n(C)c(=O)nc-2n(C)n1 | -86* | . | . | .
COc1cccc2cc(-c3csc(-c4ccc(Cl)cc4)n3)c(=O)oc12 | . | . | 1% | .
O=C(COC(=O)c1cc2ccccc2oc1=O)Nc1ccc(F)cc1F | 10 | -6% | ? | 4.5µM*
O=C(N/N=C/c1ccc([N+](=O)[O-])o1)C1CC1 | -85* | 16% | 7% | -45%
O=C(COc1ccc(Cl)cc1Cl)Nc1ccccn1 | -101* | 7% | ? | 0%
COc1cccc(/C=N/NC(=O)c2cc3c(OC)ccc(OC)c3[nH]2)c1O | 5 | -2% | 3.2µM* | -17%
O=[N+]([O-])c1ccc(/C=N/n2cnc3ccccc32)s1 | ? | 0%[46.1 µM] | 1% | -69%
CCc1ccc(-c2nc3c(=O)n(C)c(=O)nc-3n(CC)n2)cc1 | -91* | . | . | .
O=[N+]([O-])c1ccc(N2CCN(S(=O)(=O)c3ccccc3)CC2)cc1NCC1CCCO1 (stereo not drawn) | 5 | 0%[46.1 µM] | 5% | -5%
Cn1nc(-c2ccccn2)nc2c(=O)n(C)c(=O)nc1-2 | -7 | 2% | ? | -64%
COCCNC(=O)/C(C#N)=C/c1cccc(/C=C(\C#N)C(=O)NCCOC)c1 | 5 | 7%[46.1 µM] | 15µM* | -30%
COc1ccc(CNC(=O)c2cc(-c3ccc(OC)c(OC)c3)nc3n[nH]c(-c4ccc(C)cc4)c23)cc1 | . | . | 17% | .
O=C(CCc1ccccc1)c1ccc2c(c1)OCCCO2 | -5 | -4% | ? | 0%
COc1ccc(C2C3C=CCC(c4cccc(/C=C/c5ccccc5)c4)C3C(=O)N2Cc2ccccc2)cc1Cl (stereo not drawn) | -23 | . | . | .
Cc1cccc(C)c1NC(=O)c1ccc([N+](=O)[O-])s1 | ? | -2%[46.1 µM] | ? | -46%
COc1ccc(CCNC(=O)C(=O)NCC(c2ccco2)S(=O)(=O)c2cccs2)cc1 (stereo not drawn) | . | . | -1% | .
O=C(COc1cccnc1[N+](=O)[O-])Nc1ncc(Cl)cc1Cl | -80* | -2% | ? | 9%
SMILES | Giardia kill | TCR act | BCR signal inh | Integrin act MD
O=C(Nc1ccccc1N1CCOCC1)c1ccccc1[N+](=O)[O-] | -4 | -10% | -1% | 3%
COc1ccc(C(=O)Nc2sc3c(c2C#N)CCN(C(C)=O)C3)cc1 | -3 | 1% | ? | 2%
CCOC(=O)Cn1c(=NC(=O)c2ccc([N+](=O)[O-])s2)sc2ccccc21 | -96* | 11%[46.1 µM] | 2% | -15%
Cc1cc(NC(=O)c2ccc(Cl)cc2Cl)no1 | -19 | -2% | ? | 1.4µM*
Cc1ccc2oc(C(Cl)(Cl)Cl)cc(=O)c2c1 | 13 | -4% | 22µM* | -10%
Cn1ccc2c(OCC(=O)NCc3ccc(F)cc3)cccc2c1=O | . | . | -1% | .
CC(=O)c1ccc(S(=O)(=O)N2CCn3cccc3C2c2ccc(C)cc2)cc1 (stereo not drawn) | . | . | 12% | .
CCCn1c(SCC(=O)c2c(N)n(C3CC3)c(=O)[nH]c2=O)nnc1-c1ccncc1 | 3 | . | -2% | -9%
CC(C)(C)c1ccc(C(=O)OCC(=O)Nc2sc3c(c2C#N)CCC3)cc1 | 5 | -3%[46.1 µM] | 2% | 5µM*
